PubChem BioAssay (EPA / NIEHS)
Inconclusive results are not listed. The source made the active and inactive calls. The calls were made as follows, unless noted: active = hit-call score of the fitted dose curve at least 0.9, where 1 is the maximum; inactive = score below 0.9.

What was measured:
[1] = CCTE_Shafer_MEA_dev_firing_rate_mean: CCTE's Neural Network Formation Assay for Mean Firing Rate, Shafer Lab (AID 2284031)
In short: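 Steps: seed rat cortical cells (1.5 x 10^5/well) with laminin on PEI-coated MEA; dose day 0; record DIV 5/7/9/12, full media and compound exchange after DIV 5 and 9 recordings; compute well-mean firing rate AUC.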

[2] = CCTE_Shafer_MEA_dev_per_burst_spike_percent: CCTE's Neural Network Formation Assay for Percent of Spikes in a Burst, Shafer Lab (AID 2284032)
In short: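 Value is trapezoidal AUC over recordings on days 5, 7, 9 and 12 of the well-mean fraction of spikes falling in single-electrode bursts; rat cortical cultures exposed continuously from plating, treatment renewed DIV 5 and 9, fitted downward against DMSO.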

[3] = CCTE_Shafer_MEA_dev_active_electrodes_number: CCTE's Neural Network Formation Assay for Number of Active Electrodes, Shafer Lab (AID 2284040; active = hit-call score of the fitted dose curve at least 0.9, where 1 is the maximum)
In short: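 Counts electrodes per well firing at least 5 spikes/min, recorded on days 5, 7, 9 and 12 in rat cortical cultures dosed continuously from plating (treatment refreshed DIV 5, 9). Value is the area under the curve over recordings, fitted downward relative to DMSO.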

[4] = CCTE_Shafer_MEA_dev_burst_rate: CCTE's Neural Network Formation Assay for Burst Rate, Shafer Lab (AID 2284042)
In short: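 Rat primary cortical cultures on PEI/laminin MEA; compound from plating, re-dosed at DIV 5, 9 media change. Single-electrode bursts/recording length, well mean of active electrodes; AUC over DIV 5–12 recordings; loss-of-signal vs DMSO.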

[5] = CCTE_Shafer_MEA_dev_bursting_electrodes_number: CCTE's Neural Network Formation Assay for Number of Bursting Electrodes, Shafer Lab (AID 2284043; active = hit-call score of the fitted dose curve at least 0.9, where 1 is the maximum)
In short: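 Number of electrodes reaching ≥1 burst every 2 min was recorded at DIV 5, 7, 9 and 12 and collapsed as trapezoidal area under the curve. Cultures were rat cortical neurons on MEA plates, dosed continuously from plating with medium and treatment refreshed on DIV 5 and 9.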

[6] = CCTE_Shafer_MEA_dev_per_burst_interspike_interval: CCTE's Neural Network Formation Assay for Burst Interspike Interval, Shafer Lab (AID 2284044)
In short: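 Spontaneous activity of maturing rat cortical networks is recorded on DIV 5, 7, 9 and 12 under chronic compound exposure beginning at plating. Endpoint: burst interspike interval well-mean, collapsed into trapezoidal AUC and fitted in the negative direction relative to DMSO.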

[7] = CCTE_Shafer_MEA_dev_burst_duration_mean: CCTE's Neural Network Formation Assay for Mean Burst Duration, Shafer Lab (AID 2284045)
In short: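 Mean single-electrode burst duration (first to last spike), averaged over bursting electrodes per well, then integrated as area-under-curve across recordings at days 5, 7, 9 and 12. Rat cortical cultures on MEAs, compound present from plating, refreshed at feeds.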

[8] = CCTE_Shafer_MEA_dev_interburst_interval_mean: CCTE's Neural Network Formation Assay for Mean Interburst Interval, Shafer Lab (AID 2284046);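 also: well-mean interburst interval of bursting electrodes as AUC over four recording days; curve fitted for decrease in interburst interval relative to DMSO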
In short: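 Rat cortical neurons, 1.5 x 10^5 cells/well, 48-well MEA; compound from day 0 through DIV 12, media and treatment renewed DIV 5/9. Recordings DIV 5, 7, 9, 12; well-mean interburst interval → trapezoidal AUC, loss direction vs DMSO.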

[9] = CCTE_Shafer_MEA_dev_inter_network_spike_interval_mean: CCTE's Neural Network Formation Assay for Mean Inter-network Spike Interval, Shafer Lab (AID 2284047)
In short: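 Primary rat cortical neurons on PEI-coated 48-well MEAs (16 electrodes/well) were exposed from plating day 0 to DIV 12, with dosing renewed at DIV 5 and 9. Recordings at DIV 5, 7, 9, 12 were collapsed by trapezoidal AUC, loss-of-signal fit vs DMSO.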

[10] = CCTE_Shafer_MEA_dev_network_spike_peak: CCTE's Neural Network Formation Assay for Mean Number of Electrodes in Network Spike, Shafer Lab (AID 2284049);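 also: fitted for loss of signal meaning fewer electrodes in network spikes than DMSO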
In short: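 Rat cortical primary culture, 1.5 x 10^5 cells/well, 48-well MEA (16 electrodes/well). Dosing day 0 through DIV 12, full media/compound exchange DIV 5, 9. AxIS adaptive spike detection; AUC over days 5/7/9/12; loss-of-signal vs DMSO.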

[11] = CCTE_Shafer_MEA_dev_spike_duration_mean: CCTE's Neural Network Formation Assay for Mean Spike Duration, Shafer Lab (AID 2284051);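 also: mean network spike duration pooled as area under curve over DIV 5 to 12 recordings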
In short: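 Rat cortical primary cultures, 48-well MEA (16 electrodes/well); compound from plating, renewed DIV 5, 9. Network spike duration (AxIS adaptive detector) recorded DIV 5/7/9/12, combined as trapezoidal AUC; loss direction vs DMSO.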

[12] = CCTE_Shafer_MEA_dev_network_spike_duration_std: CCTE's Neural Network Formation Assay for Standard Deviation of Network Spike Duration, Shafer Lab (AID 2284052);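 also: hits are decreases in network spike duration SD versus DMSO vehicle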
In short: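 Rat cortical cultures, 1.5 x 10^5 cells/well, exposed continuously from plating to DIV 12 with media/compound renewal at DIV 5, 9. Spontaneous activity recorded DIV 5/7/9/12, AxIS adaptive spike detector; AUC across days; negative direction vs DMSO.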

[13] = CCTE_Shafer_MEA_dev_per_network_spike_spike_number_mean: CCTE's Neural Network Formation Assay for Mean Number of Spikes in a Network Spike, Shafer Lab (AID 2284053)
In short: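 Rat cortical primary cultures on 48-well MEA; compound from day 0, re-dosed with full media change DIV 5, 9. Recorded DIV 5, 7, 9, 12; spikes in 0.05 s window at network-spike peak ÷ total network spikes; AUC; loss vs DMSO.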

[14] = CCTE_Shafer_MEA_dev_per_network_spike_spike_percent: CCTE's Neural Network Formation Assay for Percent of Spikes in a Network Spike, Shafer Lab (AID 2284054)
In short: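 Metric: fraction of spikes falling in a 0.05 s window at network-spike peaks. Recordings were made on days 5, 7, 9 and 12 and collapsed by trapezoidal AUC. Cultures were rat cortical neurons on MEA plates, dosed continuously from plating, re-dosed at media changes.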

[15] = CCTE_Shafer_MEA_dev_LDH: CCTE's Lactate Dehydrogenase Assay for Cytotoxicity in the Neural Network Formation Assay, Shafer Lab (AID 2284068; active = hit-call score of the fitted dose curve at least 0.9, where 1 is the maximum;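 also: exposure for twelve days from plating with re-dosing on DIV 5 and 9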)
In short: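 Rat cortical primary neurons, MEA culture; dosing day 0–12, full medium plus compound exchange DIV 5, 9. Read-out: LDH enzyme activity, spectrophotometric. DMSO = negative control/baseline; signal loss → cytotoxicity.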

[16] = CCTE_Shafer_MEA_dev_mutual_information_norm: CCTE's Neural Network Formation Assay for Mutual Information Normalization, Shafer Lab (AID 2284091)
In short: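 Shared information across electrodes, tracked on days 5, 7, 9 and 12 of network development and collapsed as trapezoidal area under the curve. Rat cortical cultures were treated continuously from plating, with treatment renewed at feeds on DIV 5 and 9; DMSO baseline, negative-direction fit.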

[17] = CCTE_Shafer_MEA_dev_correlation_coefficient_mean: CCTE's Neural Network Formation Assay for Mean Correlation Coefficient, Shafer Lab (AID 2284093)
In short: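 Rat cortical cultures, 1.5 x 10^5 cells/well, dosed from day 0 for 12 days. Spontaneous spikes recorded DIV 5/7/9/12; electrode-pair correlation coefficients averaged, AUC taken. Fit in loss direction vs DMSO.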

[18] = UKN2_HCS_IMR90_neural_migration: University of Konstanz (UKN) Leist Lab Neural Crest Cell Migration Assay in human induced IMR90 Pluripotent Stem Cells (UKN2) (AID 2284204); settings: actives raise or lower the signal
In short: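 High-content imaging of calcein-AM and Hoechst stained cells quantifies migration into a stopper-defined gap after 24 h compound exposure. Neural crest cells from IMR90 iPSC migrated 24 h in EGF/FGF N2-S medium before dosing; DMSO baseline.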

[19] = IUF_NPC1b_proliferation_BrdU_72hr: Leibniz Research Institute for Environmental Medicine (IUF) 72-hour Neural Progenitor Cell Bromodeoxyuridine (BrdU) Proliferation Assay (NPC1b) (AID 2284207)
In short: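 Human fetal cortex-derived (GW 16-19) neural progenitor spheres, 0.25-0.35 mm, one per well in EGF/FGF proliferation medium, exposed to compound for 72 h at 37C, pH 7.2-7.6. BrdU incorporation over the final 16 h read by luminescence ELISA, relative to DMSO.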

[20] = IUF_NPC1a_proliferation_area_72hr: Leibniz Research Institute for Environmental Medicine (IUF) 72-hour Neural Progenitor Cell Proliferation Area Assay (NPC1a) (AID 2284208)
In short: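 Measured in 3D suspension: each well held one primary hNPC sphere grown with EGF and FGF at pH 7.2-7.6. Compound stayed on for 72 h, then area was imaged; spheres lacking growth factors defined reduced proliferation.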

[21] = IUF_NPC1_viability_72hr: Viability Assessment at 72 hours in the Leibniz Research Institute for Environmental Medicine (IUF) Neural Progenitor Cell Proliferation Assay (NPC1) (AID 2284209)
In short: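 Spheres of primary human neural progenitors were plated singly in proliferation medium and treated for 72 h. Mitochondrial reduction of resazurin was then measured by fluorescence and analysed against DMSO controls.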

[22] = CCTE_Mundy_HCI_Cortical_Synap_Neur_Matur_NeuriteSpotCountPerNeuriteLength: CCTE's Synaptogenesis and Neurite Maturation Assay in rat cortical cells for Neurite Spot Count per Neurite Length, Mundy Lab (AID 2284210)
In short: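 Synaptophysin spots per unit neurite length, measured by automated imaging of MAP2/synaptophysin/Hoechst-stained neurons. Cultures from rat cortex received chemical at DIV 7 with media change through DIV 12; glial growth arrested by AraC at DIV 5; DMSO baseline.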

[23] = CCTE_Mundy_HCI_Cortical_Synap_Neur_Matur_BPCount: CCTE's Synaptogenesis and Neurite Maturation Assay in rat cortical cells for Branch Point Count, Mundy Lab (AID 2284211)
In short: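 HCI read-out of branch points from MAP2/synaptophysin/Hoechst immunofluorescence; rat cortical cultures, AraC DIV 5, dosing DIV 7, fixed DIV 12; fit in positive direction vs DMSO baseline.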

[24] = CCTE_Mundy_HCI_Cortical_NOG_NeuriteCount: CCTE's Neurite Outgrowth Assay in rat cortical cells for Neurite Count, Mundy Lab (AID 2284212);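 also: cells fixed about two days after chemical exposure began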
In short: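 Rat cortical primary cells; compound added 2 h post-plating, 1/10 dilution of working solution. Anti-betaIII-tubulin/AF488 ICC; ArrayScan neurite count vs DMSO.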

[25] = CCTE_Mundy_HCI_Cortical_NOG_NeuriteLength: CCTE's Neurite Outgrowth Assay in rat cortical cells for Neurite Length, Mundy Lab (AID 2284213)
In short: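 First, rat primary cortical cells were plated and, 2 h later, given test chemical as a 1/10 dilution. Finally, βIII-tubulin immunostaining enabled automated imaging of neurite length.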

Measured: AC50

CCOP(=S)(OCC)SCS(=O)C(C)(C)C (stereo not given)
active: [10] 555 nM | [19] 2340 nM
inactive: all other assays above
